In the library only some 3.6% were active in any assay of this set; here they are far more common.
mHTT-CaM PPI inh: disrupts binding of mutant huntingtin to calmodulin; AlphaScreen His-mHTT/GST-CaM binding, luminescence; inhibition, % at 15 µM; 3.6% of 190,000 active; AID 1671202; P42858;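 further: 0% = both proteins with DMSO and 100% = one protein alone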
Pf apPOL block: Pf-apPOL DNA polymerase inhibition; 0.25% of 210,000 active; Recombinant Pf-apPOL, molecular beacon fluorescence, 1.5 h; AID 1794808; inhibition, % at 10 µM
Active calls of the source: *. No stated cut-off is given here; in the data, active means inhibition above about 50%; inactive means the rest.

What do the screens show for `CC1Oc2ccccc2C=C1C=CC(=O)O` (configuration not stated)?
mHTT-CaM PPI inh: -1.8; Pf apPOL block: -9.3

What do the screens show for `O=C(OCc1cc(-c2ccc(F)cc2F)on1)c1ccc(=O)oc1`?
mHTT-CaM PPI inh: 99.7*; Pf apPOL block: 81.2*

Results for O=C(O)Cc1c[nH]c2ccccc12 ?
mHTT-CaM PPI inh: 9.7; Pf apPOL block: -0.6

Results for COc1ccc2c(=O)c3c(=O)n(Cc4ccccc4)c(-c4cccs4)nc3oc2c1 ?
mHTT-CaM PPI inh: -8.2; Pf apPOL block: -8.4

Results for O=C1Nc2ccc(Br)cc2C(c2ccccc2Cl)C1N1CCCCC1 (configuration not stated) ?
mHTT-CaM PPI inh: 80.0*; Pf apPOL block: -6.8

How did CCOc1ccccc1C(=O)N1CCC(CCOC)CC1 do in these assays?
mHTT-CaM PPI inh: -4.2; Pf apPOL block: 67.0*

Results for CNC(=O)c1cc(NC(=O)C2CCC2)cc2nc(C)ccc12 ?
mHTT-CaM PPI inh: 4.6; Pf apPOL block: 10.3

How did CCN(C(=O)c1oc2ccc(S(=O)(=O)N3CCOCC3)cc2c1C)c1ccccc1 do in these assays?
mHTT-CaM PPI inh: 13.0; Pf apPOL block: -8.3

How did COc1ccc(C(=O)Nc2cccc(SC)c2)cc1 do in these assays?
mHTT-CaM PPI inh: -9.1; Pf apPOL block: 1.1

What do the screens show for `COc1ccc2[nH]cc(CN3CCC(C(=O)NC4CCCc5ccccc54)CC3)c2c1` (configuration not stated)?
mHTT-CaM PPI inh: 69.2*; Pf apPOL block: -0.3

Results for FC(F)(F)c1cc(-c2ccco2)nc(-n2cc(Cl)cn2)n1 ?
mHTT-CaM PPI inh: 0.0; Pf apPOL block: 0.4

Results for Cc1cc[n+](C2C(c3ccc([N+](=O)[O-])cc3)C(C#N)=C(S)NC2(O)C2CC2)cc1 (configuration not stated) ?
mHTT-CaM PPI inh: 58.0*; Pf apPOL block: -1.9

What do the screens show for `OC(COCCC12CC3CC(CC(C3)C1)C2)CN1CCN(c2ccccc2)CC1` (configuration not stated)?
mHTT-CaM PPI inh: 54.6*; Pf apPOL block: 0.5

Results for CCCC(=O)NC(c1ccccc1)c1ccccc1 ?
mHTT-CaM PPI inh: -10.6; Pf apPOL block: 2.8

What do the screens show for `COc1ccc(N(CC(=O)Nc2ccc(Br)c(C)c2)S(C)(=O)=O)c(OC)c1`?
mHTT-CaM PPI inh: 54.1*; Pf apPOL block: -0.2

What do the screens show for `Cn1cc(CNC(=O)Nc2ccccc2)cn1`?
mHTT-CaM PPI inh: -3.6; Pf apPOL block: 0.6

What do the screens show for `CCOc1ccccc1NC(=O)CN(C)S(=O)(=O)c1ccc2[nH]c3c(c2c1)CCCC3`?
mHTT-CaM PPI inh: 46.7; Pf apPOL block: -0.9

What do the screens show for `COc1ccc(NC(=O)C2CN(S(C)(=O)=O)CC23CCCCC3)cc1OC` (configuration not stated)?
mHTT-CaM PPI inh: 3.9; Pf apPOL block: 6.5

Results for OCC[n+]1c(-c2ccc(Br)cc2)csc1Nc1ccccc1 ?
mHTT-CaM PPI inh: 87.6*; Pf apPOL block: -12.1

What do the screens show for `Cc1cc(C)cc(C(=O)N2CCCC(C(=O)Nc3ccc(F)cc3Cl)C2)c1` (configuration not stated)?
mHTT-CaM PPI inh: 2.9; Pf apPOL block: 1.0

How did COc1ccc(Br)cc1C1NC(C(=O)O)CS1 (configuration not stated) do in these assays?
mHTT-CaM PPI inh: 16.0; Pf apPOL block: -7.7

How did O=C(NCCOc1ccccc1)c1ccc(-n2cccn2)nn1 do in these assays?
mHTT-CaM PPI inh: -8.8; Pf apPOL block: -11.7

Results for O=C(Nc1ccc(Nc2ccc(-n3cccn3)nn2)cc1)c1ncccn1 ?
mHTT-CaM PPI inh: 90.7*; Pf apPOL block: -0.9

What do the screens show for `NC(=O)CNC(=O)C1CCCc2c1[nH]c1ccc(Cl)cc21` (configuration not stated)?
mHTT-CaM PPI inh: 10.2; Pf apPOL block: -7.2

Results for Cc1ccc(C(=O)N2CCc3c(c(COCc4ccccc4C)nn3C)C2)cc1 ?
mHTT-CaM PPI inh: 24.3; Pf apPOL block: -4.6

What do the screens show for `CCC(C)c1ccc(NC(=O)COc2ccccc2OC)cc1` (configuration not stated)?
mHTT-CaM PPI inh: -56.6; Pf apPOL block: -3.4

How did CC(=O)N(Cc1ccc2c(c1)OCO2)Cc1cc(-c2ccc(C)cc2C)on1 do in these assays?
mHTT-CaM PPI inh: 61.2*; Pf apPOL block: -3.2

Results for Fc1ccc(NCc2ccc3c(c2)OCO3)cc1F ?
mHTT-CaM PPI inh: -2.8; Pf apPOL block: 1.9

Results for COc1ccc(NC(=O)c2ccccc2Cl)c(OC)c1 ?
mHTT-CaM PPI inh: -7.4; Pf apPOL block: 3.0

Results for C=C(C)C1CC=C(CNc2ccc(OC)c(OC)c2)CC1 (configuration not stated) ?
mHTT-CaM PPI inh: 86.1*; Pf apPOL block: -6.4

How did O=C1OC(c2cc(Cl)ccc2Cl)=N/C1=C\c1cccnc1 do in these assays?
mHTT-CaM PPI inh: 1.0; Pf apPOL block: 2.5

Screening data as filed in PubChem BioAssay.
